Assay outcomes from PubChem BioAssay.
AMA1 RON2 block – disrupts binding of P. falciparum AMA1 to RON2. AlphaScreen AMA1-biotinylated RON2 peptide binding. Potency, µM (top dose mostly 58.2 µM), inactives show at the highest dose activity change, negative = inhibition, most hits filed as inhibitors. hit rate 0.2% among 360,000. AID 720542;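 also: 0% = vehicle wells and -100% = peptide control; nearly all actives have a fitted effect of over 45% in size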
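AMA1 (3D7) with his tag at 25 nM final met compounds first, then biotinylated RON2 peptide at 25 nM; detection used donor plus acceptor beads, 10 µg/mL apiece, read by AlphaScreen after 30 min at room temperature.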
AmpC inh detg – AmpC beta-lactamase inhibition with detergent present; P00811; AmpC hydrolysis of nitrocefin, absorbance 480 nm, 0.01% Triton; Potency, µM (highest dose often 114 µM), for the others: at the top dose activity change, negative = inhibition, most hits filed as inhibitors; hit rate 0.041% among 370,000; AID 485294;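 also: 0% = no-compound wells and -100% = no-enzyme wells; nearly all actives have a fitted effect of over 25% in size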
Target sequence (P00811 whole entry, looked up): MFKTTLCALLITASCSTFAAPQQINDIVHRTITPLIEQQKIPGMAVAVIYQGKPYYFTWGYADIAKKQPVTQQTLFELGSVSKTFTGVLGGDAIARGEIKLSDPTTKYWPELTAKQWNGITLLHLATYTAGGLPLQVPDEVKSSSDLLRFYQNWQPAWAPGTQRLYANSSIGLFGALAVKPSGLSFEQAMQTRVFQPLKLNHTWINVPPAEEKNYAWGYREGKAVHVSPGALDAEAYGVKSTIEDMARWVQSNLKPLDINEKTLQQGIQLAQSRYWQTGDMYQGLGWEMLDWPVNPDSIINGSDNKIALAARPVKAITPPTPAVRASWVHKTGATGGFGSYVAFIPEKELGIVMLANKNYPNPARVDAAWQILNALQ
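20 mM phosphate pH 7.0 + 0.01% (detergent screen) or 0.0001% Triton X-100; 5.3 nM AmpC reagent; cpd preinc 15 min RT; nitrocefin (800 uM stock) to start; A480 q20 s × 4 min; Activity was normalised to no-enzyme and no-compound control wells.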
Marburg entry inh – blocks Marburg virus binding to or entry into cells. Marburg virus pseudotyped entry inhibition, cell reporter. Potency, µM (doses to about 37.8 µM), for the others: at the top dose activity change, negative = inhibition, usual class: inhibitors. hit rate 1.8% among 300,000. AID 540276; calls by dose curve; tested in HEK293 cells
AmpC inh no detg – AmpC beta-lactamase inhibition without detergent; AmpC nitrocefin hydrolysis, absorbance 480 nm, 0.0001% Triton; Potency, µM (titrated, usually from 57.1 µM), without a hit: at the highest dose activity change, negative = inhibition, actives largely listed as inhibitors; hit rate 0.52% among 330,000; AID 485341;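 also: plate controls were no compound for no effect and no enzyme for full effect; nearly all actives have a fitted effect of over 20% in size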
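20 mM phosphate pH 7.0 + 0.01% (detergent screen) or 0.0001% Triton X-100; 5.3 nM AmpC reagent; cpd preinc 15 min RT; nitrocefin (800 uM stock) to start; A480 q20 s × 4 min; Activity was normalised to no-enzyme and no-compound control wells.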
Lassa entry inh – blocks Lassa virus binding to or entry into cells; Lassa virus pseudotype entry inhibition, cell reporter; Potency, µM (highest dose often 37.9 µM), for the others: top-dose activity change, negative = inhibition, actives largely listed as inhibitors; hit rate 1.2% among 300,000; calls by dose curve; tested in HEK293 cells; also: nearly all actives have a fitted effect of over 50% in size
* marks the source's active call; other numbers are inactive results; ? = inconclusive; nt = no result shown; ! = a repeat was not active; [ ] = remark or other dose. Compounds with a hit are over-represented: about 2.3% of the library has one in this group of screens. Unless noted, calls follow the shape of the dose curve; as a rule, active = well fitted curve in the direction sought with a large enough effect; inconclusive = small, poorly fitted or top-dose-only effect, or another doubt; inactive = no such curve, though single readings can be large; an effect the other way counts as inactive or inconclusive. Unless noted, % is scaled to controls: 0 for no effect and ±100 for the full control effect; potency is read from the fitted curve at half-maximal effect.

SMILES	AMA1 RON2 block	AmpC inh detg	Marburg entry inh	AmpC inh no detg	Lassa entry inh
Cc1ccc(S(=O)(=O)NC(Cc2ccccc2)C(=O)NN)cc1 (configuration not stated)	15%	?	-7%	-35%	?
O=C(CN(Cc1ccc(Br)cc1)S(=O)(=O)c1ccccc1)NCc1cccnc1	-16%	2%	16%	71%	3%
CCOc1ccccc1CNC(=O)c1cc(-c2ccc(OC)cc2)nc2ccc(C(C)C)cc12	nt	-2%	nt	nt	24%[46.1 µM]
CC(C)C1C(c2ccccc2)N(C)C(c2ccccc2)CC1(O)c1ccccc1 (configuration not stated)	-3%	-13%	15µM*	-20%	?
C/C(=N\NC(=O)c1cccc2ccccc12)c1ccccn1	-53%	1%	?	-17%	7.9µM*
CCn1c(=NC(=O)c2cccc(N3C(=O)CCC3=O)c2)sc2c(OC)ccc(OC)c21	3%	5%	nt	-8%	nt
CC(=O)N(Cc1ccc(F)cc1)C1=C(NCCc2ccccc2)C(=O)c2ccccc2C1=O	?	-10%	?	85%	7.1µM*
CCN(CC(=O)Nc1c(C(=O)OC)[nH]c2ccc(Cl)cc12)c1ccc2c(c1)OCO2	-9%	?	?	1%	13µM*
CC1CCc2sc(C(=O)OCC(=O)NCc3ccccc3)cc2C1 (configuration not stated)	-7%	4%	-22%	-24%	10µM*
COc1cc(NC(=O)c2ccco2)ccc1NC(=O)c1ccccc1Cl	11%	-7%	?	-30%	13µM*
CCOC(=O)C1=C(CN(CC)Cc2ccccc2)NC(=O)NC1c1ccc(OC(C)C)cc1 (configuration not stated)	nt	7%	?	nt	?
Cc1ccc(NC(=O)N(Cc2ccc3c(c2)OCO3)C2CCN(Cc3ccccc3)CC2)cc1Cl	nt	11%	nt	nt	11µM*
CCC1=NN2C(=N)/C(=C\c3cccn3-c3ccc(C)cc3C)C(=O)N=C2S1	5%	?	nt	25µM*	nt
CC(Nc1oc(-c2ccc(COc3ccccc3)o2)nc1C#N)c1ccccc1 (configuration not stated)	nt	17%	-1%[46.1 µM]	nt	?
CNC(=O)/C(C#N)=C/c1c(N(Cc2ccccc2)Cc2ccccc2)nc2ccccn2c1=O	-11%	-2%	16µM*	45%	11µM*
COc1ccc2[nH]c3c(NCCC4=CCCCC4)ncnc3c2c1	?	?	10µM*	-39%	?
Cc1nn(-c2ccccc2)c(C)c1C(=O)OC(C)C(=O)NC1CCCCC1 (configuration not stated)	0%	nt	?	25%	5µM*
CCN(CC)c1ccc(NC(=O)CNCc2ccccc2Cl)c(C)c1	?	0%	-1%[46.1 µM]	45%	10µM*
CC(=O)CCc1oc2ccc(C)cc2c1-c1ccccc1	-19%	-3%	1%	23%	4µM*
COc1ccc(NC(=O)c2nnn(Cc3ccc(Br)cc3F)c2N)c(OC)c1	nt	-8%	-2%[46.1 µM]	nt	2%[46.1 µM]
COc1ccc(/C(O)=C2\C(=O)C(=O)N(CCN(C)C)[C@H]2c2cccc(OC)c2OC)cc1	nt	nt	-16%	nt	nt
CC(C)CCC(C)N=Cc1c(O)n(Cc2ccccc2)c(=O)c2ccccc12 (configuration not stated)	-25%	3%	13µM*	-34%	-10%
Cc1ccc(Nc2nc3ccccc3s2)c(C)c1	-22%	-8%	8.2µM*	-33%	10µM*
CCc1ccc(NC(=O)c2sc3nc(C)nc(N4CCN(c5ccccn5)CC4)c3c2C)cc1	-6%	?	10µM*	-16%	12%[46.1 µM]
CCOC(=O)CC(NC(=O)c1cc2cc(OC)ccc2oc1=O)c1ccc(OC)cc1 (configuration not stated)	nt	-3%	5%[46.1 µM]	nt	28%[46.1 µM]
SMILES	AMA1 RON2 block	AmpC inh detg	Marburg entry inh	AmpC inh no detg	Lassa entry inh
Nc1c(C(=O)c2ccccc2)sc2nsc(SCCN3CCCC3)c12	-16%	-3%	?	47%	6.3µM*
COc1ccc(Cl)cc1C(=O)Nc1ccc(NC(C)=O)cc1	0%	8%	2%[46.1 µM]	-19%	-20%
COc1ccc(OC)c(C2(O)CSC(=Nc3cccnc3)N2Cc2ccco2)c1 (configuration not stated)	-23%	-12%	-13%[46.1 µM]	-3%[2.29 µM]	-27%
CN(C)CCCn1c(N)c(S(=O)(=O)c2ccccc2)c2nc3ccccc3nc21	-9%	-6%	-20%[46.1 µM]	-1%	0%
Cc1cccc(Nc2nnc(-c3ccc(N4CCOCC4)c([N+](=O)[O-])c3)c3ccccc23)c1	-25%	0%	2.2µM*	10%	10µM*
CC1Cc2cc(S(=O)(=O)N3CCC(C(=O)NCc4ccco4)CC3)ccc2N1C(=O)C1CCC1 (configuration not stated)	-4%	-1%	13µM*	47%	?
CC1=CC(=O)C(Sc2ccc(C)cc2)=CC1=O	13µM*	nt	nt	nt	nt
Cc1ccc(-c2noc(-c3ccc(NCc4ccco4)c([N+](=O)[O-])c3)n2)cc1	nt	26%	8%[46.1 µM]	nt	6%[46.1 µM]
COc1cc(NC(=O)CN2C(=O)NC(C)(CC(C)C)C2=O)cc(OC)c1 (configuration not stated)	-1%	2%	-3%	0.89µM*	?
CCN(CC)C(=O)CSc1nc2cc3c(cc2c(=O)n1Cc1ccc(C(=O)NCCc2ccc(OC)c(OC)c2)cc1)OCO3	nt	6%	nt	nt	-10%[46.1 µM]
CN(C)CCNC(=O)/C(=C/c1ccc(-c2ccc(Cl)cc2Cl)o1)NC(=O)c1ccccc1	-1%	0%	6.3µM*	321%	?
CCOc1ccc(C2=C(C(=O)CC)Sc3nncn3N2C(=O)CC)cc1	nt	-1%	nt	nt	?
Cc1cc(NC(=O)CSc2ccc(-c3nc4cc(C)c(C)cc4[nH]3)cn2)no1	9%	5%	?	-18%	-2%
Cc1ccc(C(=O)C=CC=Cc2ccccc2)cc1	5%	nt	nt	nt	nt
O=C(c1ccco1)N1CCN(C(=O)c2ccc(-c3cccc(C(F)(F)F)c3)o2)CC1	6%	-16%	?	142%	5µM*
CC(C)Oc1ccc(CNC(=O)CCCn2c(=O)c3cccn3c3cccnc32)cc1	nt	-5%	nt	nt	9%[46.1 µM]
Cn1nnnc1SCCCNCc1cc(Br)ccc1OCc1ccccc1	nt	12%	?	nt	10%[46.1 µM]
Cc1ccc(NC(=O)c2c(C)oc3ccc(O)c(CN4CCN(Cc5ccccc5)CC4)c23)cc1	nt	16%	10µM*	nt	?
CC(C)Oc1ccc(C(CCNCc2ccc(O)cc2)c2ccccc2)cc1 (configuration not stated)	-2%	0%	nt	-11%	nt
N#Cc1c([N+](=O)[O-])cc([N+](=O)[O-])cc1S(=O)(=O)Cc1ccccc1	-21%	?	?	-42%	11µM*
Fc1ccccc1CSc1ncnc2c1ncn2C1CCCO1 (configuration not stated)	15%	nt	0.89µM*	nt	?
COc1ccc(S(=O)(=O)Nc2ccc3oc4c(c3c2)CCCC4)cc1	nt	22%	10µM*	nt	?
